{"source": "PubChem BioAssay (Tox21)", "note": "Values joined by “and” are separate entries in the source; they are usually repeats but may differ in a detail not shown here. Equal entries are not always repeated. Inconclusive results are not listed. Entries that show only a call come without a potency. Active and inactive are the calls of the source. The call rests on the fitted dose curve; in most records, active means well fitted activation curve with a large enough effect in the signal ratio in the repeat runs (not every such curve was filed as active); inconclusive means weak or mixed curves, or effect the other way; inactive means no such curve, though single readings can be large or run the other way; the % refers to the signal ratio. Potency means the concentration at half of the fitted maximal effect.", "data": [{"assay": "qHTS assay for small molecule agonists of the antioxidant response element (ARE) signaling pathway (AID 743202)", "settings": "HepG2 ARE-bla reporter, beta-lactamase FRET, 16 h; series mostly up to 73.3 µM; activation: at the top concentration", "excerpt": "U.S. Tox21 Program National Center for Advancing Translational Sciences [NCATS] NIH Chemical Genomics Center [NCGC] U.S. Environmental Protection Agency [EPA] National Institutes of Environmental Health Sciences [NIEHS] National Toxicology Program [NTP] U.S. Food and Drug Administration [FDA] Tox21 Assay Overview: Oxidative stress has been implicated in the pathogenesis of a variety of diseases ranging from cancer to neurodegeneration. The antioxidant response element (ARE) signaling pathway plays an important role in the amelioration of oxidative stress. The CellSensor ARE-bla HepG2 cell line (Invitrogen) can be used for analyzing the Nrf2/antioxidant response signaling pathway. Nrf2 (NF-E2-related factor 2) and Nrf1 are transcription factors that bind to AREs and activate these genes. The CellSensor ARE-bla Hep G2 cell line contains a beta-lactamase reporter gene under control of the Antioxidant Response Element (ARE) stably integrated into HepG2 cells. The activation of the report gene under culture conditions can be detected by fluorescence intensity. This cell line has been used to screen the Tox21 10K compound library to identify agonists that induce oxidative stress.\nTox21 Assay Protocol Summary: The ARE-bla cells were dispensed at 2,000 cells/5 ul/well in 1536-well black wall/clear bottom plates using a Multidrop dispenser. After the assay plates were incubated at a 37 C/5% CO2 incubator for 5 hours, 23 nL of compounds dissolved in DMSO, positive controls or DMSO only was transferred to the assay plate by a pin tool. The plates were incubated at 37 C for 16 hours. After 1 uL of LiveBLAzer B/G FRET substrate was added using a Flying Reagent Dispenser, the plates were incubated at room temperature for 2 hours, and fluorescence intensity was measured by an Envision plate reader.", "values": [{"smiles": "Cc1nnc(NS(=O)(=O)c2ccc(N)cc2)s1", "Potency": "inactive"}, {"smiles": "CC(=O)OCCC(C)C", "Potency": "inactive"}, {"smiles": "COC(=O)CCCCC(=O)OC", "activation": "14.2% (inactive)"}, {"smiles": "C[n+]1ccn(CCO)c1", "Potency": "inactive"}, {"smiles": "CC/C(C)=N/O", "Potency": "inactive"}, {"smiles": "Cc1ccccc1C=O", "activation": "-2.23% (inactive)"}, {"smiles": "Oc1ccc(Cc2ccccc2O)cc1", "Potency": "30.6 µM (active)"}, {"smiles": "Cc1ccncc1", "activation": "-4.21% [at 94.8 µM] (inactive)"}, {"smiles": "C=CC(C)(C)C", "Potency": "inactive"}, {"smiles": "CC(C)=CCC/C(C)=C/C=O", "activation": "-3.87% [at 94.8 µM] (inactive)"}, {"smiles": "NC(=O)c1ncn([C@@H]2O[C@H](CO)[C@@H](O)[C@H]2O)n1", "Potency": "inactive"}, {"smiles": "CO[Si](CCCNCCN)(OC)OC", "Potency": "inactive"}, {"smiles": "OB(O)O", "Potency": "inactive"}, {"smiles": "CN1Cc2c(N)cccc2C(c2ccccc2)C1", "note": "(stereo not given)", "Potency": "inactive"}, {"smiles": "O=C(Cl)c1ccc(C(=O)Cl)cc1", "Potency": "inactive"}, {"smiles": "CCOC(=O)CC(=O)OCC", "Potency": "inactive"}, {"smiles": "CN=C(NC#N)NCCSCc1nc[nH]c1C", "Potency": "inactive"}, {"smiles": "CC1(C)[C@@H](O[C@H]2O[C@H](C(=O)O)[C@@H](O)[C@H](O)[C@H]2O[C@@H]2O[C@H](C(=O)O)[C@@H](O)[C@H](O)[C@H]2O)CC[C@]2(C)[C@H]3C(=O)C=C4[C@@H]5C[C@@](C)(C(=O)O)CC[C@]5(C)CC[C@@]4(C)[C@]3(C)CC[C@@H]12", "Potency": "inactive"}, {"smiles": "CC1(C)C(=O)N(Cl)C(=O)N1Cl", "Potency": "inactive"}, {"smiles": "OCC(CO)(CO)CO", "Potency": "inactive"}, {"smiles": "CCCCCCCCCCCC(=O)N(C)CC(=O)O", "activation": "-3.99% [at 8.36 µM] (inactive)"}, {"smiles": "CN1CCCC1=O", "Potency": "inactive"}, {"smiles": "OCCOCCOCCOCCOCCO", "activation": "-2.9% [at 94.8 µM] (inactive)"}, {"smiles": "CC(=O)OC/C=C(\\C)CCC=C(C)C", "Potency": "inactive"}, {"smiles": "N#CCC(=O)O", "activation": "-7.59% (inactive)"}, {"smiles": "CCCCCCCC(=O)O", "Potency": "inactive"}, {"smiles": "CCc1cccc(O)c1", "activation": "-15.4% [at 94.8 µM] (inactive)"}, {"smiles": "O=C1OC(=O)c2c(Cl)c(Cl)c(Cl)c(Cl)c21", "activation": "5.8% [at 94.8 µM] (inactive)"}, {"smiles": "COCN(COC)c1nc(N(COC)COC)nc(N(COC)COC)n1", "Potency": "inactive"}, {"smiles": "CC1=CC(=O)CC(C)(C)C1", "activation": "-6.29% [at 94.8 µM] (inactive)"}, {"smiles": "Nc1nc(N)c2nc(-c3ccccc3)c(N)nc2n1", "Potency": "31 µM (active) and 30.6 µM (active) and 23.7 µM (active)"}, {"smiles": "COc1ccccc1[N+](=O)[O-]", "activation": "-7.08% (inactive)"}, {"smiles": "CC(=O)c1nccs1", "Potency": "inactive"}, {"smiles": "Cc1cc(C)cc(O)c1", "Potency": "inactive"}, {"smiles": "O=Cc1ccc(CO)o1", "Potency": "inactive"}, {"smiles": "CCCCCCCCO", "activation": "-4.26% [at 94.8 µM] (inactive)"}, {"smiles": "CCCCCCC(=O)O", "activation": "14.1% (inactive)"}, {"smiles": "COc1ccc2cc3[n+](cc2c1OC)CCc1cc2c(cc1-3)OCO2", "Potency": "2.45 µM (active) and 5.96 µM (active)"}, {"smiles": "CS(=O)(=O)c1ccc(Cl)cc1", "Potency": "inactive"}, {"smiles": "CC(=O)OC(C)(C)C1CC=C(C)CC1", "note": "(stereo not given)", "activation": "-4.58% (inactive)"}]}]}
